Results filed as inconclusive are left out. A call without a number means that no potency is given here. Unmarked numbers belong to inactive results. The source made the active and inactive calls. Calls follow the shape of the full dose curve.
Assay: qHTS assay to identify small molecule agonists of the endoplasmic reticulum stress response signaling pathway - cell viability counter screen (AID 1159517); also: nearly all actives have a fitted effect of over 50% in size
Conditions: ESRE-bla HeLa viability, CellTiter-Glo luminescence, 5 h; series mostly up to 61 µM
Text: U.S. Tox21 Program National Center for Advancing Translational Sciences [NCATS] NIH Chemical Genomics Center [NCGC] U.S. Environmental Protection Agency [EPA] National Institutes of Environmental Health Sciences [NIEHS] National Toxicology Program [NTP] U.S. Food and Drug Administration [FDA] Tox21 Assay Overview: Endoplasmic Reticulum (ER) plays an important role in cellular signaling, protein folding/maturation, stress response, lipid biosynthesis, calcium storage and release etc. Under stress conditions, proteins in ER misfold or unfold, and leading to the expression of ER stress responsive genes. ER stress has been associated with a variety of pathophysiological conditions such as cancer, inflammation, neurodegenerative diseases, diabetes, ischemic heart disease etc. To identify the compounds that induce ER stress response, an ER stress reporter cell line, CellSensor ESRE-bla HeLa (Life Technologies, Carlsbad, CA) containing a beta-lactamase reporter gene under control of the Endoplasmic reticulum Stress Response Element (ESRE) was used to screen Tox21 10K compound library. The cytotoxicity of the Tox21 compound library against the ESRE-bla HeLa cell line was tested in parallel by measuring cell viability using the CellTiter-Glo assay in the same wells.
Tox21 Assay Protocol Summary: ESRE-bla HeLa cells were dispensed at 1,500 cells/6 uL of assay medium per well into black wall/clear-bottom 1536-well plates using a Multidrop Combi (ThermoFisher Scientific, Waltham, MA) dispenser. After the assay plates were incubated at 37 C and 5% CO2 for an overnight, 23 nL of compounds dissolved in DMSO, positive controls or DMSO only was transferred to the assay plate by a Pintool station (Kalypsys, San Diego, CA). The assay plates were incubated at 37 C and 5% CO2 for 5 hr. One uL of LiveBLAzer B/G FRET substrate (Life Technologies) was added using a FRD (Flying Reagent Dispenser, Aurora Discovery, San Diego, CA) and the plates were incubated at room temperature for 2 hr. Fluorescence intensity (405 nm excitation, 460 nm and 530 nm emissions) was measured using an Envision plate reader (PerkinElmer, Shelton, CT). For cytotoxicity, 4 ul/well of CellTiter-Glo reagent was added into the assay plates using an FRD. After 30 min incubation at room temperature, the luminescence intensity was measured using a ViewLux plate reader (PerkinElmer).
With `CCNC(=O)C1CC(C)CCC1C(C)C` (stereo not given) the Potency was “inactive”.
In the case of `CCCCCCCCC1CCC(=O)O1` (stereo not given), the Potency is reported as “inactive”.
For `CCC(CC)CO`, the Potency was “inactive”.
In the case of `CCCCNC1CC(C)(C)NC(C)(C)C1`, the Potency is reported as “inactive”.
For `C=CC(OCC)OCC`, the Potency was “inactive”.
For `FC(F)(F)c1ccccc1-n1ccnc1`, the Potency was “inactive”.
With `c1ccc2c(c1)ccc1c3ccccc3ccc21` the Potency was “inactive”.
With `COc1cc2c(cc1OC)[C@@H]1CC(=O)[C@@H](CC(C)C)CN1CC2` the Potency was “inactive”.
With `O=S(=O)(O)c1ccc2cc(O)c(S(=O)(=O)O)cc2c1` the Potency was “inactive”.
For `BrCCCCCBr`, the Potency was “inactive”.
For `CCCCCOC(=O)CCC`, the Potency was “inactive”.
With `CC(COC(C)(C)C)OCCCO` (stereo not given) the Potency was “inactive”.
With `O=C(O)C(=O)Cc1ccccc1` the Potency was “inactive”.
With `CCCCNc1ccc(C(=O)OCCN(C)C)cc1` the Potency was “inactive”.
For `COc1cc2c(cc1OC)C(=O)CC2`, the Potency was “inactive”.
With `Cc1cc(NC(=O)C2=C(O)c3ccccc3S(=O)(=O)N2C)no1` the Potency was “inactive”.
In the case of `O=C(O)CCSSCCC(=O)O`, the Potency is reported as “inactive”.
With `OC[C@H](Cc1cccc(O)c1)[C@H](CO)Cc1cccc(O)c1` the Potency was “inactive”.
For `CCc1ccc(C=O)cc1`, the Potency was “inactive”.
With `CC1(C)S[C@@H]2[C@H](N=CN3CCCCCC3)C(=O)N2[C@H]1C(=O)O` the Potency was “inactive”.
In the case of `Cc1ccc(S(=O)(=O)O)c(C)c1`, the Potency is reported as “inactive”.
With `C[Si](C)=O` the activity change, negative = cytotoxicity was -12.1% [at 6.95 µM].
For `CCCCCCCCCCCCCC`, the Potency was “inactive”.
In the case of `CCCC/C=C/C=C\C=O`, the Potency is reported as “inactive”.
For `CC1=C(C(=O)O)N2C(=O)[C@@H](NC(=O)[C@H](N)c3ccc(O)cc3)[C@H]2SC1`, the Potency was “inactive”.
In the case of `COc1ccc(Br)c(C)c1`, the Potency is reported as “inactive”.
In the case of `C=COCCOCCOCCOC=C`, the Potency is reported as “inactive”.
With `O=C(OCc1ccccc1)C(=O)OCc1ccccc1` the Potency was “inactive”.
With `Nc1ccc(S(=O)(=O)Nc2ccc(Cl)nn2)cc1` the Potency was “inactive”.
With `CC/C=C\CC1=C(C)CCC1=O` the Potency was “inactive”.
For `CCCC(=O)C(C)=O`, the Potency was “inactive”.
In the case of `COCCc1ccc(OCC2CO2)cc1` (stereo not given), the Potency is reported as “inactive”.
For `Cc1[nH]cnc1-c1ccc(Cl)cc1`, the Potency was “inactive”.
For `CC1=CCC(C(C)C)=CC1`, the Potency was “inactive”.
For `CCCCCCN`, the Potency was “inactive”.
In the case of `CC(C(=O)O)c1ccc2c(c1)CC(=O)c1ccccc1S2` (stereo not given), the Potency is reported as “inactive”.
In the case of `O=P(O)(O)OP(=O)(O)O`, the Potency is reported as “inactive”.
For `CC(C)CC(C)CC(C)CC(C)COC(=O)c1ccccc1C(=O)OCC(C)CC(C)CC(C)CC(C)C` (stereo not given), the Potency was “inactive”.
With `CC(=O)CCCCn1c(=O)c2c(ncn2C)n(C)c1=O` the Potency was “inactive”.
For `CCCCCCOc1ccccc1C(N)=O`, the Potency was “inactive”.

— PubChem BioAssay (Tox21)
